The values below come from PubChem BioAssay AID1224861 (National Center for Advancing Translational Sciences (NCATS), 2016).

Inconclusive results are not listed. Values without a mark were called inactive. Activity calls are given as the source filed them. The call rests on the fitted dose curve; in most records, active means well fitted cell-killing curve with a large enough effect; inconclusive means small, poorly fitted or top-dose-only effect, or effect the other way; inactive means flat fitted curve, though single readings scatter.

The test in a line: Compound cytotoxicity measured by an ATP content assay as a counter-screen for lead compounds in human astrocytes. The following applies: human astrocytes viability, ATP luminescence; series mostly up to 46.1 µM; activity change, negative = cytotoxicity: at the top concentration. As to the method:
National Center for Advancing Translational Sciences [NCATS] Johns Hopkins University School of Medicine Florida State University Assay Overview: Many compounds can cause cytotoxicity at high compound concentrations. […] The compound cytotoxicity may also cause side effects or toxicity in human. Thus, the compound cytotoxicity needs to be measured in each cell type and each compound incubation time - same as these in the compound screening assay. The compound cytotoxicity can be measured by cell viability assays such as the ATP content assay. We use an ATP content assay kit for cell viability measurement. It measures ATP content (level) in human astrocytes using a luminescence readout that is proportional to viable cell numbers. Decrease in the luminescence signal after the compound treatment indicates reduced cell viability and cell death caused by compound treatment.
Assay Protocol Summary: The medium for astrocytes contains AM basal medium (ScienCell, Cat.# 1801), AGS (ScienCell, Cat.# 1801), 10% FBS, and 1% Pen/Strep. The ATP content assay kit (PerkinElmer, Cat.# 6016731) was used to determine cell viability. The reagent was reconstituted and prepared as described by the manufacturer. Cells were seeded in 384- or 1536-well assay plates and cultured at 37 C with 5% CO2 for 16 to 20 hours. The typical cell seeding density in the 1536-well plate assay is 350 cells/well in 3 ul medium for astrocytes in the tissue cultured treated/PDL coated plates. Compounds were added to cells and incubated for a specific time such as 6, 24, or 72 hours before addition of the reagent mixture of the ATP content assay kit at 1:1 ratio. After incubation at room temperature for 10 minutes, the luminescence intensity in assay plates was measured using a ViewLux plate reader (PerkinElmer). […] The percentage inhibitions of the decreased cell viability by small molecules were then calculated that indicate compound cytotoxicity.
Consider `CC(C(=O)O)c1ccc(-c2ccccc2)c(F)c1` (stereo not given), for which the “activity change, negative = cytotoxicity” value is 18.4%. As to `O=C1c2ccccc2-[n+]2ccc3c([nH]c4ccccc43)c21`, the Potency is 4.35 µM (active). Turning to `Cc1cc(O)c2ccccc2c1O`, the Potency was 8.69 µM (active). For the molecule `Nc1nc2ccc([N+](=O)[O-])cc2s1`, the “activity change, negative = cytotoxicity” value is 7.77% [at 88.3 µM]. For the molecule `CCCS(=O)c1ccc2nc(NC(=O)OC)[nH]c2c1` (stereo not given), the “activity change, negative = cytotoxicity” value was -0.17%. For `Cc1c(N)c(=O)n(-c2ccccc2)n1C`, the “activity change, negative = cytotoxicity” value is -1.57%. On to `CC(C(=O)O)c1ccc(C(=O)c2cccs2)cc1` (stereo not given), for which the “activity change, negative = cytotoxicity” value was -16.1%. Still for that read-out and setting: then `O=c1cc(-c2ccccc2)oc2cc(O)cc(O)c12`, with -1.78%. `Oc1ccc(/C=C/c2cc(O)cc(O)c2)cc1`: the Potency is 10.9 µM (active). For `O=C1C(Cl)=C(NCCN2CCOCC2)C(=O)c2ncccc21`, the Potency was 7.74 µM (active). In the case of `O=C(O)[C@H](CC(=O)N1C[C@@H]2CCCC[C@H]2C1)Cc1ccccc1`, the “activity change, negative = cytotoxicity” value is 13.6%. Still for that read-out and setting: in the case of `N#C/C(=C\c1ccc(O)c(O)c1)C(=O)Nc1ccccc1` it was -1.6%; in that of `CCCCCCCC/C=C/C(=O)O`, 11.4%; in that of `CC1=C(CO)C(=O)O[C@@H]([C@@H](C)[C@H]2CC[C@H]3[C@@H]4C[C@H]5O[C@]56[C@@H](O)C=CC(=O)[C@]6(C)[C@@H]4CC[C@]23C)C1`, 14.6%.

On to `CN(C)c1ccc(C(=C2C=CC(=[N+](C)C)C=C2)c2ccccc2)cc1`, for which the “activity change, negative = cytotoxicity” value is -28.5%.

Regarding `COc1cccc2c1C(=O)c1c(O)c3c(c(O)c1C2=O)C[C@@](O)(C(=O)CO)C[C@@H]3O[C@H]1C[C@H](N)[C@H](O[C@@H]2CCCCO2)[C@H](C)O1`, the “activity change, negative = cytotoxicity” value was -21.9%. Consider `CC(=O)Oc1cccc2c1C(=O)c1c(OC(C)=O)cc(C(=O)O)cc1C2=O`, for which the “activity change, negative = cytotoxicity” value was -14.1%. In the case of `Cc1oncc1C(=O)Nc1ccc(C(F)(F)F)cc1`, the “activity change, negative = cytotoxicity” value is -12.6%. Regarding `O=C(C=CC=Cc1ccc2c(c1)OCO2)N1CCCCC1`, the “activity change, negative = cytotoxicity” value is -18.9%. Same read-out and setting: then `CCCCC1C(=O)N(c2ccccc2)N(c2ccc(O)cc2)C1=O` (stereo not given), with -16.9%; and `CC1(C)Cc2c(sc(NC(=S)NC(=O)c3ccccc3)c2C(=O)O)CO1`, with 1.95%. Same read-out and setting: then `CN1CC(=O)N/C1=N/C(=O)Nc1cccc(Cl)c1`, with 10.6%. As for `O=c1cc(-c2ccccc2)oc2cc(O)c(O)c(O)c12`, the “activity change, negative = cytotoxicity” value is -2.73%. As for `Cc1csc(NC(=O)c2sc3nc4c(c(C(F)(F)F)c3c2N)CCC4)n1`, the Potency was 3.46 µM (active). On to `[O-][n+]1ccccc1SSc1cccc[n+]1[O-]`, for which the Potency is 0.112 µM (active). With `CN(C)CCCSc1ccccc1NC(=O)/C=C/c1ccccc1`, the “activity change, negative = cytotoxicity” value is 9.71%.

Regarding `CC=CC[C@@H](C)C(=O)[C@H]1C(=O)N[C@@H](C(C)C)C(=O)N(C)CC(=O)N(C)[C@@H](CC(C)C)C(=O)N[C@@H](C(C)C)C(=O)N(C)[C@@H](CC(C)C)C(=O)N[C@@H](C)C(=O)N[C@H](C)C(=O)N(C)[C@@H](CC(C)C)C(=O)N(C)[C@@H](CC(C)C)C(=O)N(C)[C@@H](C(C)C)C(=O)N1C`, the “activity change, negative = cytotoxicity” value is -7.44%. In the case of `CCCCCCOc1ccccc1C(N)=O`, the “activity change, negative = cytotoxicity” value was 15.9%.

`CC(C)OC(=O)CCCC=CC[C@@H]1[C@H](C=C[C@@H](O)COc2cccc(C(F)(F)F)c2)[C@H](O)C[C@@H]1O`: the “activity change, negative = cytotoxicity” value is 8.58%.

Turning to `CC1(C)OC2=C(C(=O)c3ccccc3C2=O)[C@H](NCc2ccccc2)[C@H]1O`, the Potency is 8.91 µM (active). The same measure, in the same setting: in the case of `O=C(Nc1ccc([N+](=O)[O-])cc1Cl)c1cc(Cl)ccc1O` it was 1.09 µM (active).

With `Nc1ccc(O)c(C(=O)O)c1`, the “activity change, negative = cytotoxicity” value was -2.4%.

In the case of `CC(C)(C)OC(=O)CN(Cc1ccc(Cl)cc1)Cc1ccc([N+](=O)[O-])s1`, the “activity change, negative = cytotoxicity” value was -18.4% [at 88.3 µM].

In the case of `CCN1CCC(n2cc(CNc3cc(Cl)c4ncc(C#N)c(Nc5ccc(F)c(Cl)c5)c4c3)nn2)CC1`, the “activity change, negative = cytotoxicity” value is -4.32%. `CC(C)(C)COc1ccc(-n2cc(C(=O)O)cn2)cc1C#N`: the “activity change, negative = cytotoxicity” value was -0.262% [at 88.3 µM]. As for `COc1ccc(-c2cc(=S)ss2)cc1`, the “activity change, negative = cytotoxicity” value was -17.3%. `Cc1c(NC(=O)c2ccc(C(C)(C)C)cc2)cccc1-c1cn(C)c(=O)c(Nc2ccc(C(=O)N3CCOCC3)cc2)n1`: the “activity change, negative = cytotoxicity” value was -12.9%.

Turning to `COc1cc2nc(-c3ccc(N4CCN(C)CC4)cc3)nc(NCCN3CCOCC3)c2cc1OC`, the “activity change, negative = cytotoxicity” value was -8.43%. With `O=C(c1ccccc1)c1ccc2n1CCC2C(=O)O` (stereo not given), the “activity change, negative = cytotoxicity” value was 14.5%. As for `CCCC(=O)OC[C@@H](OC(=O)CCC)[C@@H](OC(=O)CCC)[C@H](Cn1c2nc(=O)[nH]c(=O)c-2nc2cc(C)c(C)cc21)OC(=O)CCC`, the “activity change, negative = cytotoxicity” value was -3.39%.
